The record followed here is PubChem BioAssay (NCI).

Values joined by “and” are separate entries in the source; they are usually repeats but may differ in a detail not shown here. Identical values can stand only once. About 83,000 compounds went through this panel and 20% of them were active in at least one assay; those are over-represented in the sample as a whole.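 Negative percent growth values reflect cell death: -40 means 40% of the cells present at the start died, and -100 means all died.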 Active and inactive are the calls of the source. How the source made its calls: active means growth percent below 10; inactive means the rest. Where a SMILES comes first, the peptide text is derived from it. The star is where a group is joined. Trt = c1ccc(C(c2ccccc2)(c2ccccc2)*)cc1; Cbz = O=C(OCc1ccccc1)*

For the first experiment, the system named is BT-549 breast. Put plainly: NCI-60 one-dose screen, 48 h (100 = growth as untreated, 0 = no growth, -100 = all killed). The conditions noted are these: 10 µM unless noted.
Turning to `COc1cc(/C=C/C(C)=O)ccc1O`, the growth was 104% (inactive).

`CC(C)(C)CC(C)(C)c1ccc(OCCSC(=N)N)cc1`: the growth was 104% (inactive).

For the molecule `COc1ccc(N=N/N=c2\sc3cc(OC)ccc3n2C)cc1`, the growth is 95.5% (inactive).

`O=C(Oc1cccc2cccnc12)c1ccccc1`: the growth was 101% (inactive) and 107% (inactive).

Turning to `S=C(NCCNC(=S)[S][Sn]([c]1ccccc1)([c]1ccccc1)[c]1ccccc1)[S][Sn]([c]1ccccc1)([c]1ccccc1)[c]1ccccc1`, the growth is -78.8% (active).

Consider `C[N+](C)=c1ccc2nc3c(cc(NCCCNc4cc5oc6cc(=[N+](C)C)ccc-6nc5c5ccccc45)c4ccccc43)oc-2c1`, for which the growth is 61.6% (inactive).

Regarding `C[n+]1c(/C=C/c2ccc([N+](=O)[O-])cc2)ccc2ccccc21`, the growth was 107% (inactive).

For the molecule `CCC(CCCN(CC)CCc1ccccc1)OC(=O)c1cc(OC)c(OC)c(OC)c1` (stereo not drawn), the growth was 99.6% (inactive).

Consider `O=C(/C=C\c1ccccc1)N1c2ccccc2CC1c1c[nH]c2ccccc12` (stereo not drawn), for which the growth is 88.6% (inactive).

For `OC(CNc1ccnc2cc(Cl)ccc12)CNc1ccnc2cc(Cl)ccc12`, the growth is 85.2% (inactive).

In the case of `COC(=O)c1nc(=S)[nH]c(C(=O)OC)c1C(=O)c1ccccn1`, the growth was 50.3% (inactive).

As to `Cc1ccc(N=C=C(c2ccccc2)c2ccccc2)cc1`, the growth was 91.9% (inactive).

Regarding `NC(=S)N/N=C/c1ccc(Cl)s1`, the growth is 112% (inactive).

For `O=[N+]([O-])c1ccc2c(N=Nc3ccc4ccccc4c3O)c(O)cc(S(=O)(=O)O)c2c1`, the growth is 92.4% (inactive).

For the molecule `CC(=Nc1ccc(N(C)C)cc1)c1ccccc1`, the growth is 58.3% (inactive).

In the case of `O=[N+]([O-])c1ccc(N=Nc2ccc(O)cc2O)cc1`, the growth is 64.5% (inactive).

As to `CCC(CC)COC(=O)c1ccc(O)c(O)c1`, the growth is 50% (inactive).

For `CCC(c1cccc(O)c1)C(CC)c1cccc(O)c1` (stereo not drawn), the growth was 66% (inactive).

Consider `COC(=O)C(CSC(c1ccccc1)(c1ccccc1)c1ccccc1)NC(=O)C(CC(N)=O)NC(=O)OCc1ccccc1` (stereo not drawn) (Cbz-Asn-Cys(Trt)-OMe; configuration not given here), for which the growth is 50.6% (inactive).

On to `CCC(=O)Sc1ccccc1C(=O)Nc1ccc(Cl)cc1`, for which the growth was 10.2% (inactive).

`Nc1ncnc2c1ncn2C1OC(CO)C(O)C1O` (stereo not drawn): the growth is 101% (inactive) and 47.6% (inactive) and 123% (inactive).

As for `Cc1ccc2c(ccc3c[n+]4c5ccccc5ccc4n32)c1`, the growth is -2.45% (active).

Regarding `O=C(Nc1ccc(F)cc1)ON=C1CCCCC1`, the growth was 106% [100 µM] (inactive).

`CC1=CC(O)C2CC1C2(C)C` (stereo not drawn): the growth was 98.9% (inactive).

As for `O=C(CC1(O)C(=O)Nc2c(Cl)ccc(Cl)c21)c1ccc(Cl)cc1Cl` (stereo not drawn), the growth was 90.2% (inactive).

Turning to `O=C1N[C@H]2[C@H](CS[C@H]2CCCCC(=O)N(CCP(c2ccccc2)c2ccccc2)CCP(c2ccccc2)c2ccccc2)N1`, the growth is 96.9% (inactive).

On to `C=C(Cl)C(=NC(C)(C)C)Nc1ccccc1C`, for which the growth is 102% (inactive).

On to `Cc1ccnc(NC(c2ccccc2)c2ccc3cccnc3c2O)c1` (stereo not drawn), for which the growth is 57.1% (inactive).

On to `O=C(O)C1C2CC3C(OC(=O)C31)C2Br` (stereo not drawn), for which the growth was 99.4% (inactive) and 93.2% (inactive).

On to `Cc1ccnc2c1ccc1c(C)ccnc12`, for which the growth is 23.2% (inactive).

Consider `COc1ccccc1/C=C\C(=O)c1ccccc1`, for which the growth was 83.2% (inactive).

The next experiment has as its system MDA-MB-435 melanoma. The description is as above. The conditions noted are these: 10 µM unless noted.
For the molecule `COc1cc(/C=C/C(C)=O)ccc1O`, the growth is 101% (inactive) and 106% (inactive).

`CC(C)(C)CC(C)(C)c1ccc(OCCSC(=N)N)cc1`: the growth was 20.2% (inactive).

For `COc1ccc(N=N/N=c2\sc3cc(OC)ccc3n2C)cc1`, the growth was 104% (inactive).

As to `O=C(Oc1cccc2cccnc12)c1ccccc1`, the growth is 88% (inactive).

Take `S=C(NCCNC(=S)[S][Sn]([c]1ccccc1)([c]1ccccc1)[c]1ccccc1)[S][Sn]([c]1ccccc1)([c]1ccccc1)[c]1ccccc1`: the growth is -88% (active).

As to `C[N+](C)=c1ccc2nc3c(cc(NCCCNc4cc5oc6cc(=[N+](C)C)ccc-6nc5c5ccccc45)c4ccccc43)oc-2c1`, the growth was -82.1% (active).

For the molecule `C[n+]1c(/C=C/c2ccc([N+](=O)[O-])cc2)ccc2ccccc21`, the growth is 108% (inactive).

As for `CCC(CCCN(CC)CCc1ccccc1)OC(=O)c1cc(OC)c(OC)c(OC)c1` (stereo not drawn), the growth is 100% (inactive).

Turning to `O=C(/C=C\c1ccccc1)N1c2ccccc2CC1c1c[nH]c2ccccc12` (stereo not drawn), the growth was 83.8% (inactive).

For the molecule `OC(CNc1ccnc2cc(Cl)ccc12)CNc1ccnc2cc(Cl)ccc12`, the growth was -43.6% (active).

Turning to `COC(=O)c1nc(=S)[nH]c(C(=O)OC)c1C(=O)c1ccccn1`, the growth is 33.3% (inactive).

For `Cc1ccc(N=C=C(c2ccccc2)c2ccccc2)cc1`, the growth is 79.9% (inactive).

Take `NC(=S)N/N=C/c1ccc(Cl)s1`: the growth was 104% (inactive).

As for `O=[N+]([O-])c1ccc2c(N=Nc3ccc4ccccc4c3O)c(O)cc(S(=O)(=O)O)c2c1`, the growth was 97% (inactive).

For the molecule `CC(=Nc1ccc(N(C)C)cc1)c1ccccc1`, the growth was 54.4% (inactive).

`O=[N+]([O-])c1ccc(N=Nc2ccc(O)cc2O)cc1`: the growth was 10.1% (inactive).

For the molecule `CCC(CC)COC(=O)c1ccc(O)c(O)c1`, the growth is 69.8% (inactive).

On to `CCC(c1cccc(O)c1)C(CC)c1cccc(O)c1` (stereo not drawn), for which the growth was -15.9% (active).

As to `COC(=O)C(CSC(c1ccccc1)(c1ccccc1)c1ccccc1)NC(=O)C(CC(N)=O)NC(=O)OCc1ccccc1` (stereo not drawn) (Cbz-Asn-Cys(Trt)-OMe; configuration not given here), the growth was -37.3% (active).

In the case of `CCC(=O)Sc1ccccc1C(=O)Nc1ccc(Cl)cc1`, the growth was 25.9% (inactive).

On to `Nc1ncnc2c1ncn2C1OC(CO)C(O)C1O` (stereo not drawn), for which the growth was 110% (inactive) and 103% (inactive) and 112% (inactive).

As to `Cc1ccc2c(ccc3c[n+]4c5ccccc5ccc4n32)c1`, the growth was -27.5% (active).

For `O=C(Nc1ccc(F)cc1)ON=C1CCCCC1`, the growth was 98.1% [100 µM] (inactive).

For `CC1=CC(O)C2CC1C2(C)C` (stereo not drawn), the growth was 103% (inactive) and 97.3% (inactive).

For `O=C(CC1(O)C(=O)Nc2c(Cl)ccc(Cl)c21)c1ccc(Cl)cc1Cl` (stereo not drawn), the growth is 91.6% (inactive).

Regarding `O=C1N[C@H]2[C@H](CS[C@H]2CCCCC(=O)N(CCP(c2ccccc2)c2ccccc2)CCP(c2ccccc2)c2ccccc2)N1`, the growth is 96.1% (inactive).

For `C=C(Cl)C(=NC(C)(C)C)Nc1ccccc1C`, the growth is 32.2% (inactive).

Regarding `Cc1ccnc(NC(c2ccccc2)c2ccc3cccnc3c2O)c1` (stereo not drawn), the growth was 30.5% (inactive).

With `Cc1cc2nc(CS)[nH]c2cc1C`, the growth is 90.9% (inactive).

Regarding `O=C(O)C1C2CC3C(OC(=O)C31)C2Br` (stereo not drawn), the growth was 109% (inactive) and 95.4% (inactive).

`Cc1ccnc2c1ccc1c(C)ccnc12`: the growth was 32% (inactive).

As to `COc1ccccc1/C=C\C(=O)c1ccccc1`, the growth is 46.4% (inactive).
